Values joined by “and” are separate entries in the source; they are usually repeats but may differ in a detail not shown here. Equal entries are not always repeated. Records with an inconclusive call do not appear. More than one record can exist for a structure, and the calls need not agree. Active and inactive are the calls of the source. Rule for the calls, unless noted: active = hit-call score of the fitted dose curve at least 0.9, where 1 is the maximum; inactive = score below 0.9.
Experiments:
[1] = CCTE_Shafer_MEA_dev_burst_rate: CCTE's Neural Network Formation Assay for Burst Rate, Shafer Lab (AID 2284042);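 for AC50: potency for loss of burst rate below DMSO control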
How it was run: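 Exposure ran continuously over 12 days of network development in rat cortical cultures, with compound refreshed during full media changes on DIV 5 and 9. Single-electrode bursts per recording time, well-mean over active electrodes, trapezoidal AUC across days 5–12, fitted downward relative to DMSO.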

[2] = CCTE_Shafer_MEA_dev_bursting_electrodes_number: CCTE's Neural Network Formation Assay for Number of Bursting Electrodes, Shafer Lab (AID 2284043; active = hit-call score of the fitted dose curve at least 0.9, where 1 is the maximum;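 note: potency is for loss of bursting electrodes relative to DMSO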)
How it was run: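 Read-out is the per-well number of electrodes bursting at least once every 2 minutes, recorded on days 5, 7, 9 and 12 and collapsed by trapezoidal area under the curve. Cultures were primary rat cortical neurons on MEA plates, treated continuously from plating.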

[3] = CCTE_Shafer_MEA_dev_per_burst_interspike_interval: CCTE's Neural Network Formation Assay for Burst Interspike Interval, Shafer Lab (AID 2284044);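 note: mean spike spacing inside bursts as AUC over recordings on days 5 7 9 12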;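 for AC50: potency for a decrease of within-burst interspike interval below DMSO level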
How it was run: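 Primary rat cortical neurons on 48-well MEA plates, exposed from day 0 through day 12, treatment renewed at DIV 5 and 9. Within-burst interspike interval recorded days 5, 7, 9, 12, well-averaged, summarised as AUC; negative fit versus DMSO.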

[4] = CCTE_Shafer_MEA_dev_burst_duration_mean: CCTE's Neural Network Formation Assay for Mean Burst Duration, Shafer Lab (AID 2284045);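 for AC50: curve fitted for loss meaning shorter burst duration than DMSO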
How it was run: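 Read-out: average first-to-last-spike interval within single-electrode bursts, averaged over bursting electrodes per well, then summarised as area under the curve across days 5, 7, 9 and 12. Developing rat cortical networks were exposed from day 0.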

[5] = CCTE_Shafer_MEA_dev_interburst_interval_mean: CCTE's Neural Network Formation Assay for Mean Interburst Interval, Shafer Lab (AID 2284046);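 note: well-mean interburst interval of bursting electrodes as AUC over four recording days; curve fitted for decrease in interburst interval relative to DMSO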
How it was run: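 Primary rat cortical neurons on PEI-coated 48-well MEA plates (laminin added with cells at plating) (16 electrodes/well), exposed from plating day 0 with renewal at DIV 5 and 9. Mean inter-burst interval averaged over bursting electrodes, AUC across days 5, 7, 9, 12; DMSO baseline.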

[6] = CCTE_Shafer_MEA_dev_inter_network_spike_interval_mean: CCTE's Neural Network Formation Assay for Mean Inter-network Spike Interval, Shafer Lab (AID 2284047)
How it was run: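 Mean time between consecutive network-spike peaks, recorded extracellularly (adaptive spike detection) on DIV 5, 7, 9 and 12, summarized as trapezoidal AUC. Rat cortical cultures on MEAs dosed continuously days 0–12, re-dosed at feeds; loss-of-signal fit relative to DMSO.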

[7] = CCTE_Shafer_MEA_dev_network_spike_number: CCTE's Neural Network Formation Assay for Number of Network Spikes, Shafer Lab (AID 2284048);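 note: synchronized bursts across electrodes counted on days 5 7 9 12 and integrated as AUC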;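 for AC50: fit as a loss of signal meaning fewer network spikes than DMSO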
How it was run: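 Developing networks of primary rat cortical neurons are treated over 12 days starting at plating, with media and compound fully replaced on DIV 5 and 9. Network spike counts from four recording days are integrated as trapezoidal AUC.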

[8] = CCTE_Shafer_MEA_dev_network_spike_peak: CCTE's Neural Network Formation Assay for Mean Number of Electrodes in Network Spike, Shafer Lab (AID 2284049);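 note: fitted for loss of signal meaning fewer electrodes in network spikes than DMSO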
How it was run: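 Rat cortical primary culture, 1.5 x 10^5 cells/well, 48-well MEA (16 electrodes/well). Dosing day 0 through DIV 12, full media/compound exchange DIV 5, 9. AxIS adaptive spike detection; AUC over days 5/7/9/12; loss-of-signal vs DMSO.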

[9] = CCTE_Shafer_MEA_dev_spike_duration_mean: CCTE's Neural Network Formation Assay for Mean Spike Duration, Shafer Lab (AID 2284051);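 note: mean network spike duration pooled as area under curve over DIV 5 to 12 recordings; potency for a decrease in mean network spike duration versus DMSO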
How it was run: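 Spontaneous activity was recorded on days 5, 7, 9 and 12 from rat cortical cultures grown on microelectrode arrays and dosed continuously from day 0, with media and compound renewed after the DIV 5 and 9 recordings. Network-spike duration was collapsed by area under the curve.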

[10] = CCTE_Shafer_MEA_dev_network_spike_duration_std: CCTE's Neural Network Formation Assay for Standard Deviation of Network Spike Duration, Shafer Lab (AID 2284052);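 note: hits are decreases in network spike duration SD versus DMSO vehicle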
How it was run: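 Network spike duration variability was collapsed across recordings on days 5, 7, 9 and 12 by trapezoidal area-under-curve and fitted downward against DMSO. Cultures were rat cortical neurons on PEI-coated MEA plates, dosed continuously from plating, refed with compound DIV 5/9.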

[11] = CCTE_Shafer_MEA_dev_per_network_spike_spike_number_mean: CCTE's Neural Network Formation Assay for Mean Number of Spikes in a Network Spike, Shafer Lab (AID 2284053);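 for AC50: fitted as decrease in spikes per network spike relative to DMSO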
How it was run: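 Mean spike count within each network spike, taken in a 0.05 s window at its peak, was recorded on days 5, 7, 9 and 12 and integrated as trapezoidal area under the curve. Rat cortical cultures on MEA plates received continuous compound from day 0, refreshed at medium changes on DIV 5 and 9.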

[12] = CCTE_Shafer_MEA_dev_per_network_spike_spike_percent: CCTE's Neural Network Formation Assay for Percent of Spikes in a Network Spike, Shafer Lab (AID 2284054)
How it was run: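 Rat primary cortical cultures, 1.5 x 10^5 cells/well on MEA. Continuous compound exposure d0–12, medium/compound renewed DIV 5, 9. Network-spike spike % (0.05 s peak window), AUC over 4 recordings, DMSO baseline.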

[13] = CCTE_Shafer_MEA_dev_LDH: CCTE's Lactate Dehydrogenase Assay for Cytotoxicity in the Neural Network Formation Assay, Shafer Lab (AID 2284068; active = hit-call score of the fitted dose curve at least 0.9, where 1 is the maximum;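 note: exposure for twelve days from plating with re-dosing on DIV 5 and 9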)
How it was run: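 Primary rat cortical neurons were cultured on PEI-coated MEA plates and exposed from plating through day 12, with compound renewed at medium changes on DIV 5 and 9. LDH activity was read spectrophotometrically; loss of signal versus DMSO indicates reduced viability.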

[14] = CCTE_Shafer_MEA_dev_AB: CCTE's Alamar Blue Assay for Cytotoxicity in the Neural Network Formation Assay, Shafer Lab (AID 2284083; active = hit-call score of the fitted dose curve at least 0.9, where 1 is the maximum;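 note: resazurin reduction fluorescence as viability of cultured neurons; twelve days of exposure from plating with re-dosing on DIV 5 and 9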)
How it was run: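 Resazurin fluorescence, relative to DMSO, gauges viability after twelve days of exposure that began at plating of rat cortical neurons (1.5 x 10^5 cells/well, 48-well MEA); treatment renewed with full medium exchange on DIV 5 and 9.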

[15] = CCTE_Shafer_MEA_acute_AB: CCTE's Alamar Blue Assay for Cytotoxicity in the Neural Acute Assay, Shafer Lab (AID 2284069; active = hit-call score of the fitted dose curve at least 0.9, where 1 is the maximum;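 note: active compounds lower the viability signal compared with DMSO wells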)
How it was run: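 Resazurin reduction (CellTiter Blue, 1:6 in fresh medium) read at ex 544/em 590 nm marks viability loss relative to DMSO. Cells: primary rat cortical neuron networks on microelectrode arrays, treated after baseline recording at 13 or 15 days in vitro.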

[16] = CCTE_Shafer_MEA_acute_LDH: CCTE's Lactate Dehydrogenase Assay for Cytotoxicity in the Neural Acute Assay, Shafer Lab (AID 2284086; active = hit-call score of the fitted dose curve at least 0.9, where 1 is the maximum;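 note: active means LDH release rises above DMSO vehicle level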)
How it was run: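 Primary rat cortical neurons on 48-well MEA plates, treated on day 13 or 15 post-plating. After the 40-min recording with compound, medium LDH release was read by absorbance at 490 nm. Gain of signal was fitted against DMSO negative control.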

[17] = tested on: DIO2 (gene 1734); experiment: CCTE_GLTED_hDIO2: CCTE's human Deiodinase 2 (DIO2) Inhibition Assay, Great Lakes Toxicology and Ecology Division (GLTED) Lab (AID 2284050; active = hit-call score of the fitted dose curve at least 0.9, where 1 is the maximum)
How it was run: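 Cell-free human DIO2 enzyme was incubated with test chemical for 3 h; iodide liberated from substrate was then quantified by the Sandell-Kolthoff reaction (absorbance), run in triplicate. Loss of signal versus DMSO baseline indicated inhibition.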

[18] = tested on: DIO3 (gene 1735); experiment: CCTE_GLTED_hDIO3: CCTE's human Deiodinase 3 (DIO3) Inhibition Assay, Great Lakes Toxicology and Ecology Division (GLTED) Lab (AID 2284055; active = hit-call score of the fitted dose curve at least 0.9, where 1 is the maximum)
How it was run: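 Cell-free assay with human DIO3 enzyme produced by adenovirus expression; enzyme incubated with test chemical for 3 hours. Liberated iodide then measured by Sandell-Kolthoff absorbance; loss of signal versus DMSO baseline indicates inhibition, run in triplicate.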

**Q.** What does the source list for `COP(=S)(OC)SCN1C(=O)c2ccccc2C1=O`?
**A.** AC50 [1]: 61300 nM (active); outcome [1]: inactive; AC50 [2]: 32.6 µM (active) and 51.5 µM (active); AC50 [3]: 11200 nM (active); outcome [3]: inactive; outcome [4]: inactive; outcome [5]: inactive; outcome [6]: inactive; outcome [7]: inactive; AC50 [8]: 37.6 µM (active) and 51.5 µM (active); AC50 [9]: 36.7 µM (active) and 23.6 µM (active); outcome [10]: inactive; AC50 [11]: 31.8 µM (active); outcome [11]: inactive; AC50 [12]: 20.2 µM (active); outcome [12]: inactive; AC50 [13]: 28.9 µM (active); outcome [13]: inactive; AC50 [14]: 31.7 µM (active); outcome [14]: inactive

**Q.** For `[Cl-].[Cl-].[Hg+2]`, which AC50 [1] is on record?
**A.** 923 nM (active)

**Q.** And the AC50 [2]?
**A.** 539 nM (active)

**Q.** What about the AC50 [3] of the same compound?
**A.** 869 nM (active)

**Q.** And the AC50 [4]?
**A.** 881 nM (active)

**Q.** What about the AC50 [5] of the same compound?
**A.** 318 nM (active)

**Q.** What about the outcome [6] of the same compound?
**A.** inactive

**Q.** What about the AC50 [7] of the same compound?
**A.** 444 nM (active)

**Q.** And the AC50 [8]?
**A.** 641 nM (active)

**Q.** What about the AC50 [9] of the same compound?
**A.** 640 nM (active)

**Q.** And the AC50 [10]?
**A.** 382 nM (active)

**Q.** What about the AC50 [11] of the same compound?
**A.** 0.894 µM (active)

**Q.** What about the AC50 [12] of the same compound?
**A.** 0.423 µM (active)

**Q.** And the AC50 [13]?
**A.** 0.929 µM (active)

**Q.** What about the AC50 [15] of the same compound?
**A.** 32600 nM (active)

**Q.** What about the AC50 [14] of the same compound?
**A.** 0.559 µM (active)

**Q.** What about the AC50 [16] of the same compound?
**A.** 30600 nM (active)

**Q.** Which outcome [1] does the source give for `CCNS(=O)(=O)C(F)(F)C(F)(F)C(F)(F)C(F)(F)C(F)(F)C(F)(F)C(F)(F)C(F)(F)F` here?
**A.** inactive

**Q.** What about the AC50 [2] of the same compound?
**A.** 15 µM (active) and 2.98 µM (active)

**Q.** What about the outcome [3] of the same compound?
**A.** inactive

**Q.** And the outcome [4]?
**A.** inactive

**Q.** And the outcome [5]?
**A.** inactive

**Q.** What about the outcome [6] of the same compound?
**A.** inactive

**Q.** And the AC50 [7]?
**A.** 2980 nM (active)

**Q.** What about the outcome [7] of the same compound?
**A.** inactive

**Q.** And the AC50 [8]?
**A.** 5.46 µM (active) and 1.92 µM (active)

**Q.** And the AC50 [17]?
**A.** 100000 nM (active)

**Q.** And the AC50 [9]?
**A.** 15 µM (active) and 4.81 µM (active)

**Q.** What about the outcome [10] of the same compound?
**A.** inactive

**Q.** What about the AC50 [11] of the same compound?
**A.** 4.54 µM (active) and 2.66 µM (active)

**Q.** And the AC50 [12]?
**A.** 6.71 µM (active) and 4.93 µM (active)

**Q.** What about the outcome [18] of the same compound?
**A.** inactive

**Q.** What about the AC50 [13] of the same compound?
**A.** 8.58 µM (active) and 4.41 µM (active)

**Q.** And the AC50 [14]?
**A.** 15 µM (active) and 7.67 µM (active)
